# Reference: the supplement of paper PMC8728848
# Many of the other results were omitted from the sample, so the strongest signals are more common in it than they were.
# B1: PX14379D-pdi-530-26-530 (Parabacteroides distasonis) (protein)
# chain: DETVYDKLPADDFGQSTAELNALIGNSHNTMKKFWTEYMHLSECSGSMAVTPTRRGGDWYDGGQYREIYMHTWTSQTSRVKSAWKAATEAIGTCNEAIRKLQNSEILTEEEKAQDVADLRGVRAFWIYVMMDYWGNIPLLTEFHPTDKVFPGNSSRQEVFDWLIQEVEEIKDICPPATTENYGSFTQGAAYSLLAKLYLNAEAWGVTFSGNAYQKVIDNCDKVMAMGYILEPNWKDNFSVTNENSKEAILAATFSSSDTGNDGNVKNELHNNTLHYKDYLSLGITASGTWNGICAQPEYVRLFDEEDARLDGTFLTGLMIDKSTGKPIMTDHNNELNHTIDVNMIPGMEYDGTNWSAVEQHDGARCFKWEFASDLTSSMGNDFHIFRLADIYLMKAEALLRGGGSVSEATALVNTIRERGYGNSDHNYATVTLKEVQLERRLELAWEVYSRQDDIRFGCFTTGMWPQSNCERKADDYLKLLPVSQDAWQVNPNLKQNPGYAAFSK
# How the values were obtained:
# Experiment in all cases: glycan array binding signal (z-score within array); higher = stronger binding
# Conditions in all cases: glycan notation: IUPAC condensed, linker removed
# [1] = target: Fuc(a1-2)Gal(b1-3)GalNAc(a1-3)[Fuc(a1-2)]Gal(b1-4)GlcNAc
# Outline: (§1)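 Negative Z-scores can be read as non-binding. The Z-score is calculated within each array and then averaged across arrays of one protein sequence at different concentrations or buffers and across linkers. Arrays, 3228 in all, were curated from the Consortium for Functional Glycomics database and kept only where the protein sequence was available.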
# [2] = target: Fuc(a1-2)Gal(b1-4)GlcNAc(b1-2)Man(a1-3)[Fuc(a1-2)Gal(b1-4)GlcNAc(b1-2)Man(a1-6)]Man(b1-4)GlcNAc(b1-4)[Fuc(a1-6)]GlcNAc
# Outline: as §1
# [3] = target: Fuc(a1-2)Gal(b1-4)[Fuc(a1-3)]GlcNAc(b1-2)[Fuc(a1-2)Gal(b1-4)[Fuc(a1-3)]GlcNAc(b1-4)]Man(a1-3)[Fuc(a1-2)Gal(b1-4)[Fuc(a1-3)]GlcNAc(b1-2)Man(a1-6)]Man(b1-4)GlcNAc(b1-4)GlcNAc
# Outline: as §1
# [4] = target: Fuc(a1-2)Gal(b1-4)[Fuc(a1-3)]GlcNAc(b1-3)Gal(b1-4)[Fuc(a1-3)]GlcNAc(b1-3)Gal(b1-4)[Fuc(a1-3)]GlcNAc
# Outline: as §1
# [5] = target: Fuc(a1-2)Gal6S(b1-3)GlcNAc6S
# Outline: as §1
# [6] = target: Fuc(a1-2)[Gal(a1-3)]Gal(b1-4)GlcNAc(b1-2)Man
# Outline: as §1
# Fuc(a1-3)GlcNAc = target: Fuc(a1-3)GlcNAc
# Outline: as §1
# [7] = target: Fuc(a1-3)[Gal(b1-4)]GlcNAc
# Outline: as §1
# [8] = target: Fuc(a1-3)[GalNAc(b1-4)]GlcNAc
# Outline: as §1
# [9] = target: Gal(a1-3)Gal(b1-3)[Fuc(a1-4)]GlcNAc(b1-2)Man(a1-3)[Gal(a1-3)Gal(b1-3)[Fuc(a1-4)]GlcNAc(b1-2)Man(a1-6)]Man(b1-4)GlcNAc(b1-4)GlcNAc
# Outline: as §1
# Gal(a1-3)Gal(b1-4)Glc = target: Gal(a1-3)Gal(b1-4)Glc
# Outline: as §1
# [10] = target: Gal(a1-3)[Gal(a1-4)]Gal(b1-4)GlcNAc
# Outline: as §1
# [11] = target: Gal(b1-3)GlcNAc(b1-6)Gal(b1-4)GlcNAc
# Outline: as §1
# [12] = target: Gal(b1-4)GlcNAc(b1-3)Gal(b1-3)GlcNAc
# Outline: as §1
# [13] = target: Gal(b1-4)GlcNAc(b1-3)Gal(b1-4)GlcNAc(b1-2)Man(a1-3)[Gal(b1-4)GlcNAc(b1-3)Gal(b1-4)GlcNAc(b1-2)Man(a1-6)]Man(b1-4)GlcNAc(b1-4)GlcNAc
# Outline: as §1
# [14] = target: Gal(b1-4)GlcNAc(b1-3)Gal(b1-4)GlcNAc(b1-3)Gal(b1-4)GlcNAc
# Outline: as §1
# [15] = target: Gal(b1-4)GlcNAc(b1-3)Gal(b1-4)GlcNAc(b1-3)Gal(b1-4)GlcNAc(b1-2)Man(a1-3)[Gal(b1-4)GlcNAc(b1-3)Gal(b1-4)GlcNAc(b1-3)Gal(b1-4)GlcNAc(b1-2)Man(a1-6)]Man(b1-4)GlcNAc(b1-4)GlcNAc
# Outline: as §1
# [16] = target: Gal(b1-4)GlcNAc(b1-3)Gal(b1-4)GlcNAc(b1-3)Gal(b1-4)GlcNAc(b1-3)Gal(b1-4)GlcNAc(b1-2)[Gal(b1-4)GlcNAc(b1-3)Gal(b1-4)GlcNAc(b1-3)Gal(b1-4)GlcNAc(b1-3)Gal(b1-4)GlcNAc(b1-6)]Man(a1-6)[Gal(b1-4)GlcNAc(b1-3)Gal(b1-4)GlcNAc(b1-3)Gal(b1-4)GlcNAc(b1-3)Gal(b1-4)GlcNAc(b1-2)Man(a1-3)]Man(b1-4)GlcNAc(b1-4)[Fuc(a1-6)]GlcNAc
# Outline: as §1
# [17] = target: Gal(b1-4)GlcNAc(b1-3)Gal(b1-4)GlcNAc(b1-3)Gal(b1-4)GlcNAc(b1-3)Gal(b1-4)GlcNAc(b1-3)Gal(b1-4)GlcNAc(b1-2)[Gal(b1-4)GlcNAc(b1-3)Gal(b1-4)GlcNAc(b1-3)Gal(b1-4)GlcNAc(b1-3)Gal(b1-4)GlcNAc(b1-3)Gal(b1-4)GlcNAc(b1-6)]Man(a1-6)[Gal(b1-4)GlcNAc(b1-3)Gal(b1-4)GlcNAc(b1-3)Gal(b1-4)GlcNAc(b1-3)Gal(b1-4)GlcNAc(b1-3)Gal(b1-4)GlcNAc(b1-2)Man(a1-3)]Man(b1-4)GlcNAc(b1-4)[Fuc(a1-6)]GlcNAc
# Outline: as §1
# [18] = target: Gal(b1-4)GlcNAc(b1-6)Gal(b1-4)GlcNAc
# Outline: as §1
# Gal3S(b1-3)GlcNAc = target: Gal3S(b1-3)GlcNAc
# Outline: as §1
# Gal3S6S(b1-4)GlcNAc6S = target: Gal3S6S(b1-4)GlcNAc6S
# Outline: as §1
# [19] = target: GalNAc(b1-4)GlcNAc(b1-2)Man(a1-3)[GalNAc(b1-4)GlcNAc(b1-2)Man(a1-6)]Man(b1-4)GlcNAc(b1-4)GlcNAc
# Outline: as §1
# [20] = target: GlcNAc(a1-4)Gal(b1-4)GalNAc
# Outline: as §1
# [21] = target: GlcNAc(b1-3)Gal(b1-4)GlcNAc(b1-2)Man(a1-3)[GlcNAc(b1-3)Gal(b1-4)GlcNAc(b1-2)Man(a1-6)]Man(b1-4)GlcNAc(b1-4)[Fuc(a1-6)]GlcNAc
# Outline: as §1
# [22] = target: GlcNAc(b1-3)Gal(b1-4)GlcNAc(b1-3)Gal(b1-4)GlcNAc(b1-2)Man(a1-3)[GlcNAc(b1-3)Gal(b1-4)GlcNAc(b1-3)Gal(b1-4)GlcNAc(b1-2)Man(a1-6)]Man(b1-4)GlcNAc(b1-4)GlcNAc
# Outline: as §1
# [23] = target: GlcNAc(b1-3)Gal(b1-4)GlcNAc(b1-3)Gal(b1-4)GlcNAc(b1-2)Man(a1-3)[GlcNAc(b1-3)Gal(b1-4)GlcNAc(b1-3)Gal(b1-4)GlcNAc(b1-2)Man(a1-6)]Man(b1-4)GlcNAc(b1-4)[Fuc(a1-6)]GlcNAc
# Outline: as §1
# [24] = target: GlcNAc6S(b1-3)Gal(b1-4)GlcNAc
# Outline: as §1
# Kdn(a2-3)Gal(b1-3)GlcNAc = target: Kdn(a2-3)Gal(b1-3)GlcNAc
# Outline: as §1
# [25] = target: Man(a1-2)Man(a1-3)[Man(a1-6)]Man(a1-6)[Man(a1-2)Man(a1-3)]Man(b1-4)GlcNAc(b1-4)GlcNAc
# Outline: as §1
# [26] = target: Man(a1-2)Man(a1-6)[Man(a1-3)]Man(a1-6)[Man(a1-2)Man(a1-2)Man(a1-3)]Man
# Outline: as §1
# [27] = target: Man(a1-3)[Man(a1-6)]Man(a1-6)[Man(a1-2)Man(a1-3)]Man(b1-4)GlcNAc(b1-4)GlcNAc
# Outline: as §1
# [28] = target: Man(a1-3)[Man(a1-6)]Man(a1-6)[Man(a1-3)]Man(b1-4)GlcNAc(b1-4)GlcNAc
# Outline: as §1
# Man(b1-4)GlcNAc = target: Man(b1-4)GlcNAc
# Outline: as §1
# [29] = target: Neu5Ac(a2-3)Gal(b1-3)GalNAc(b1-3)Gal(a1-4)Gal(b1-4)Glc
# Outline: as §1
# [30] = target: Neu5Ac(a2-3)Gal(b1-3)GlcNAc(b1-2)Man
# Outline: as §1
# [31] = target: Neu5Ac(a2-3)Gal(b1-4)GlcNAc
# Outline: as §1
# [32] = target: Neu5Ac(a2-3)Gal(b1-4)GlcNAc(b1-2)Man(a1-3)[Neu5Ac(a2-3)Gal(b1-4)GlcNAc(b1-2)Man(a1-6)]Man(b1-4)GlcNAc(b1-4)[Fuc(a1-6)]GlcNAc
# Outline: as §1
# [33] = target: Neu5Ac(a2-3)Gal(b1-4)GlcNAc(b1-2)[Neu5Ac(a2-3)Gal(b1-4)GlcNAc(b1-4)]Man(a1-3)[GlcNAc(b1-4)][Neu5Ac(a2-3)Gal(b1-4)GlcNAc(b1-4)Man(a1-6)]Man(b1-4)GlcNAc(b1-4)GlcNAc
# Outline: as §1
# [34] = target: Neu5Ac(a2-3)Gal(b1-4)[Fuc(a1-3)]GlcNAc(b1-3)Gal(b1-4)[Fuc(a1-3)]GlcNAc(b1-3)Gal(b1-4)[Fuc(a1-3)]GlcNAc
# Outline: as §1
# [35] = target: Neu5Ac(a2-3)[Neu5Ac(a2-6)]GalNAc
# Outline: as §1
# [36] = target: Neu5Ac(a2-6)Gal(b1-4)GlcNAc(b1-2)Man(a1-3)[GlcNAc(b1-4)][Neu5Ac(a2-6)Gal(b1-4)GlcNAc(b1-2)Man(a1-6)]Man(b1-4)GlcNAc(b1-4)GlcNAc
# Outline: as §1
# [37] = target: Neu5Ac(a2-8)Neu5Gc(a2-3)Gal(b1-4)GlcNAc
# Outline: as §1
# [38] = target: Neu5Gc(b2-6)Gal(b1-4)GlcNAc
# Outline: as §1
binder,measurement,setting,value
B1,glycan array binding signal (z-score),[1],-1.42
same,glycan array binding signal (z-score),[2],-0.233
same,glycan array binding signal (z-score),[3],-0.436
same,glycan array binding signal (z-score),[4],2.52
same,glycan array binding signal (z-score),[5],2.88
same,glycan array binding signal (z-score),[6],1.09
same,glycan array binding signal (z-score),Fuc(a1-3)GlcNAc,-0.715
same,glycan array binding signal (z-score),[7],-0.689
same,glycan array binding signal (z-score),[8],-0.221
same,glycan array binding signal (z-score),[9],2.48
same,glycan array binding signal (z-score),Gal(a1-3)Gal(b1-4)Glc,-0.838
same,glycan array binding signal (z-score),[10],4.67
same,glycan array binding signal (z-score),[11],-1.22
same,glycan array binding signal (z-score),[12],-1.08
same,glycan array binding signal (z-score),[13],2.97
same,glycan array binding signal (z-score),[14],-0.298
same,glycan array binding signal (z-score),[15],1.92
same,glycan array binding signal (z-score),[16],3.06
same,glycan array binding signal (z-score),[17],1.59
same,glycan array binding signal (z-score),[18],0.063
same,glycan array binding signal (z-score),Gal3S(b1-3)GlcNAc,-0.593
same,glycan array binding signal (z-score),Gal3S6S(b1-4)GlcNAc6S,2.52
same,glycan array binding signal (z-score),[19],2.64
same,glycan array binding signal (z-score),[20],-0.622
same,glycan array binding signal (z-score),[21],0.749
same,glycan array binding signal (z-score),[22],2.91
same,glycan array binding signal (z-score),[23],2.19
same,glycan array binding signal (z-score),[24],0.56
same,glycan array binding signal (z-score),Kdn(a2-3)Gal(b1-3)GlcNAc,-0.752
same,glycan array binding signal (z-score),[25],-1.26
same,glycan array binding signal (z-score),[26],-0.013
same,glycan array binding signal (z-score),[27],-0.447
same,glycan array binding signal (z-score),[28],-0.474
same,glycan array binding signal (z-score),Man(b1-4)GlcNAc,-1.02
same,glycan array binding signal (z-score),[29],0.43
same,glycan array binding signal (z-score),[30],0.26
same,glycan array binding signal (z-score),[31],-0.826
same,glycan array binding signal (z-score),[32],0.415
same,glycan array binding signal (z-score),[33],-0.482
same,glycan array binding signal (z-score),[34],-0.094
same,glycan array binding signal (z-score),[35],-1.44
same,glycan array binding signal (z-score),[36],0.549
same,glycan array binding signal (z-score),[37],12.8
same,glycan array binding signal (z-score),[38],-0.722
